Data: PubChem BioAssay (Tox21)
Records with an inconclusive call do not appear. Where a call stands in place of a potency, no number is given. Activity calls are given as the source filed them. The call rests on the fitted dose curve; in most records, active means well fitted cell-killing curve with a large enough effect in the repeat runs; inconclusive means weak or mixed curves, or effect the other way; inactive means flat fitted curve, though single readings scatter.

test: qHTS assay to identify small molecule agonists of the constitutive androstane receptor (CAR) signaling pathway - cell viability counter screen (AID 1224836); details: HepG2-CYP2B6-hCAR viability, CellTiter-Fluor, 23 h, PK11195 added to every well; series mostly up to 92.4 µM; further: nearly all actives have a fitted effect of over 45% in size
From the text: U.S. Tox21 Program National Center for Advancing Translational Sciences [NCATS] NIH Chemical Genomics Center [NCGC] U.S. Environmental Protection Agency [EPA] National Institutes of Environmental Health Sciences [NIEHS] National Toxicology Program [NTP] U.S. Food and Drug Administration [FDA] Tox21 Assay Overview: The constitutive androstane receptor (CAR) is a nuclear receptor which regulates multiple drug metabolizing enzymes (DMEs) and transporters. Activating CAR will generally increase the transcription and subsequent translation of CYP2B6 and CYP3A4. These two DMEs represent about 50% of the drug metabolizing potential in the body. […] Recently, there have also been studies performed indicating CARs role in energy metabolism and cancer therapy. Therefore, inducing CARs activity could have a potential effect on diabetes and cancer. Identifying environmental toxins and compounds which modulate CAR, through the use of the Tox21 10K compound collection, will be an important step in determining the toxicity and potential therapeutic effects these factors will have on the human body. To differentiate true CAR agonists from cytotoxic substances, the assay is multiplexed with a cell viability assay.
Tox21 Assay Protocol Summary: A double-stable (hCAR and CYP2B6-2.2kb) transfected cell line, derived from human hepatoma (HepG2) cells, was utilized for the duration of the quantitative high-throughput screens. The HepG2-CYP2B6-hCAR cells were dispensed at 2500 cells/4 uL/well in 1536-well white solid bottom plates using a Multidrop Combi. After the assay plates were incubated at 37 C/5% CO2 for 4 hrs, 23 nL of compounds at 15 concentrations (from 5-48 columns) or positive control (from 1 to 4 columns) were transferred to the assay plates using a Pintool station. One uL of PK11195 (final concentration = 0.75 uM) was added, using a Flying Reagent Dispenser, inside each well. After a 23 hr incubation period at 37 C/5% CO2, 1 uL of CellTiter-Fluor reagent was added into each well of the assay plates using a Flying Reagent Dispenser. The fluorescence intensity in the plates was then measured using a ViewLux plate reader.

SMILES	Potency	viability change, negative = cytotoxic
c1ccc(CN(Cc2ccccc2)Cc2ccccc2)cc1	inactive	
CC(CC(C#N)(c1ccccc1)C(C)C)N(C)C (stereo not given)	inactive	
N#C[C@@H]1CC(F)(F)CN1C(=O)CNC1CC2CCC(C1)N2c1ncccn1 (stereo not given in full)	inactive	
C=CC(=O)OCCCCCCCCCC	inactive	
CC(C)=CCC/C(C)=C/C=N/O	inactive	
Cc1cc(SC2=C(O)C[C@@](CCc3ccc(N)cc3)(C(C)C)OC2=O)c(C(C)(C)C)cc1CO	inactive	
Oc1ccc(CCNCCCCCCNCCc2ccccc2)cc1O	inactive	
CCCOC(C)=O	inactive	
CC(=O)S[C@H](C(=O)N[C@H]1Cc2ccccc2[C@H]2CCC[C@@H](C(=O)O)N2C1=O)C(C)C	inactive	
CCCCCCCCCCCCN1CCOCC1	inactive	
Cc1ccc(Cl)c(OCC(O)CNC(C)(C)C)c1 (stereo not given)	inactive	
COc1ccc(/C(C)=C/C(=O)O)c(OC)c1	inactive	
NC(=O)c1ccccc1C(N)=O	inactive	
O=Cc1ccc([N+](=O)[O-])cc1	inactive	
O=C1C=CCCC1	inactive	
O=S(=O)(O)c1cc(Cl)c(Cl)cc1Cl	inactive	
Nc1ccccc1Nc1ccccc1	inactive	
C=C[Si]1(C)O[Si](C)(C=C)O[Si](C)(C=C)O[Si](C)(C=C)O1 (stereo not given)	inactive	
C=C[Si](OCC)(OCC)OCC	inactive	
COc1cc(C)c(Cc2cnc(N)nc2N)cc1OC	inactive	

SMILES	Potency	viability change, negative = cytotoxic
CCc1c(C)[nH]c2c1C(=O)C(CN1CCOCC1)CC2 (stereo not given)	inactive	
CCCCOC(=O)CC#N	inactive	
Cc1nc2sccn2c(=O)c1CCN1CCC(=C(c2ccc(F)cc2)c2ccc(F)cc2)CC1	inactive	
COC(=O)Cc1cccc2ccccc12	inactive	
CCOc1ccccc1O	inactive	
COc1ccnc2c1CCCCC2S(=O)c1nc2ccccc2[nH]1 (stereo not given)	inactive	
CC(=O)Nc1ccn(C2COC(COC(=O)c3ccccc3)O2)c(=O)n1 (stereo not given)	inactive	
CCCCCCCCC(=O)OCC(C)OC(=O)CCCCCCCC (stereo not given)	inactive	
NC(=O)c1ccccc1	inactive	
CC(C)=CCCC(C)C=O (stereo not given)	inactive	
O=C(Nc1ccc2c(c1)Cc1ccccc1-2)C(F)(F)F	inactive	
COc1cccc([C@H](O)C2CCN(CCc3ccc(F)cc3)CC2)c1OC	inactive	
Clc1ccccc1-c1nc(-c2ccncc2)no1	inactive	
C=C(C)C(=O)OCCCCCCCCCCOC(=O)C(=C)C	inactive	
CCCCCCCCCCCCCCCCCCCl		3.36% [at 8.39 µM] (inactive)
O=C(O)CCc1nc2ccccc2[nH]1	inactive	
Cc1c(Nc2ncccc2C(=O)O)cccc1C(F)(F)F	inactive	
N#CCCCC(C#N)CCC#N (stereo not given)	inactive	
CCCCCCCCCCCCSC#N	inactive	
CC1=CC(=C(c2ccc(N)cc2)c2ccc(N)cc2)C=CC1=N		-5.57% [at 8.39 µM] (inactive)
